# Records with an inconclusive call do not appear. A call without a number means that no potency is given here. Active and inactive are the calls of the source. Calls follow the shape of the dose curve; as a rule, active = well fitted inhibition curve with a large enough effect; inconclusive = small, poorly fitted or top-dose-only effect; inactive = flat fitted curve, though single readings scatter.
# Molecular target: Calcium and integrin-binding protein 1 (Homo sapiens) (UniProt Q99828)
# Experiment: Primary qHTS for Identification of Calcium Integrin Binding Protein 1 (CIB1) Competitor (AID 1508620);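 also: GST tagged CIB1 binding a fluorescein labelled alphaIIb integrin peptide tracer; top concentration of the series differs between compounds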
# Details: CIB1-GST / FITC-alphaIIb peptide fluorescence polarization; series mostly up to 114 µM
# Outline: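 CIB1-GST (1 uM final) and compound incubated 15 min at room temperature before adding FITC-alphaIIb peptide tracer (100 nM final). Competition for binding read by fluorescence polarization (ex 480, em 540) after another 15 min at room temperature.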
# Sequence of Calcium and integrin-binding protein 1 (Homo sapiens) (Q99828 whole entry, looked up): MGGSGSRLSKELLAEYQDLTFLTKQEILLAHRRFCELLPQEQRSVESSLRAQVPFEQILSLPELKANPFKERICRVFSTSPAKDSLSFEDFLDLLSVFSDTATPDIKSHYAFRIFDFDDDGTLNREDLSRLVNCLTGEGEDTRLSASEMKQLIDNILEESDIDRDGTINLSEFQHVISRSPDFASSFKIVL
row,SMILES,Potency
1,O=C(NCCc1nc2ccccc2n1CCOc1cc(F)ccc1F)C1CCCCC1,inactive
2,COc1cccc(CNc2ccc(S(=O)(=O)Nc3ccc(C)nc3)cc2)c1O,inactive
3,c1nc(NCCc2cnc[nH]2)c2cc(-c3ccoc3)ccc2n1,inactive
4,Cc1ccc(OCCn2c(CCNC(=O)c3ccc([N+](=O)[O-])cc3)nc3ccccc32)cc1,inactive
5,O=C1N/C(=C\c2ccco2)C(=O)N1Cc1ccccc1,inactive
6,Cc1ccnc(NC(=S)N2CCN(c3cccc(N(C)C)c3)CC2)c1,inactive
7,O=C(N/C=C/c1ccccc1)c1cccc([S+](=O)([O-])Nc2ccccc2F)c1,inactive
8,COc1ccc(C[C@H](C(=O)O)N2C(=O)c3ccc(C(=O)O)cc3C2=O)cc1,inactive
9,COc1cc(O)c(C(CC(=O)N2CCC(c3ccccc3)CC2)c2ccc(C)cc2)c(OC)c1 (stereo not given),inactive
10,C=CCNc1oc(C2CCCC2)nc1C#N,inactive
11,O=C(O)CN1C(=O)N/C(=C\c2cccn2-c2ccc(P(=O)(O)O)cc2)C1=O,inactive
12,C#CCOc1cccc(-c2nnc3n2N=C(c2ccc(OC)c(OCC(C)=O)c2)CS3)c1,inactive
13,CC(=O)Nc1cccc(OC2=NS(=O)(=O)c3ccccc32)c1,inactive
14,CC(C)c1ccccc1-c1nc(NCC2CCN(c3cccnc3)CC2)c2ccccc2n1,inactive
15,CC(=O)N(C(C)=O)n1c(C)nc2sc3c(c2c1=O)CCNC3,inactive
16,Cc1ccsc1CNc1ncnc2ccc(-c3c(C)noc3C)cc12,inactive
17,O=S(=O)(NC1CCCC(NS(=O)(=O)c2c(F)cccc2F)C1)c1ccc2c(c1)OCCO2 (stereo not given),inactive
18,Cc1ccc(OCCn2c(CCNC(=O)c3ccccc3N)nc3ccccc32)cc1,inactive
19,COc1cc(NC(=O)c2cnn3c(C)cc(C)nc23)cc(OC)c1OC,inactive
20,CCn1cnc2c(Nc3cccc(Cl)c3)nc(C#N)nc21,inactive

row,SMILES,Potency
1,COc1cc(O)c(C(CC(=O)N2CCC(c3ccccc3)CC2)c2ccc(OC)c(OC)c2)c(OC)c1 (stereo not given),inactive
2,O=C1Nc2ccccc2/C1=C\c1ccc(C(=O)O)cc1,inactive
3,CC(=O)NC(C)c1cc(Cl)c2ccccc2c1O (stereo not given),inactive
4,O=C(CNC(=O)c1ccccc1)OC(Cc1ccccc1)C(=O)Nc1cc(C(F)(F)F)ccc1Cl (stereo not given),inactive
5,O=C(Nc1ccc(F)nc1)Nc1nnc(-c2ccncc2)s1,inactive
6,O=C1CCc2cc(S(=O)(=O)NCc3ccccc3)ccc2N1,inactive
7,CC(=O)N1CCN(c2ccc(NCc3ccc4c(c3)OCO4)cc2)CC1,inactive
8,O=C(Nc1cncnc1)c1cccs1,inactive
9,CC1(C)CC(=O)C2=C(C1)NC(Nc1nc3ccccc3o1)=NC21CCCCC1,inactive
10,COc1ccc(C2=Nn3c(nnc3-c3ccccc3F)SC2)cc1OC1CCOC1 (stereo not given),inactive
11,S=C(Nc1ccc(Cl)c(Cl)c1)Nc1nnc(-c2ccncc2)s1,inactive
12,O=S(=O)(Nc1cnc2ccccc2c1)c1ccc(NCc2ccc(Br)cc2O)cc1,inactive
13,N#Cc1nc(Nc2cccc(Cl)c2)nc(NC2CCCC2)n1,inactive
14,Cn1c2cc(CO)sc2c2cnn(Cc3ccccc3F)c(=O)c21,inactive
15,Oc1ccc(CNc2ccc3ccccc3n2)c2cccnc12,inactive
16,Cc1ccc(-c2ccc(=O)n(CC(=O)NCCC3CC3)n2)cc1,inactive
17,O=[S+]([O-])(c1ccc2nsnc2c1)N1CCN([S+](=O)([O-])c2c(F)cccc2F)CC1,inactive
18,O=P(c1ccccc1)(c1ccccc1)c1cnc2ccccn12,inactive
19,Nc1ccc(S(=O)(=O)Nc2cccc3cccnc23)cc1,inactive
20,CC(=O)Nc1sc2c(c1-c1cccc3ccccc13)CCNC2,inactive
